PubChem BioAssay AID1159580 (chemical genetic matrix, 2015)
“And” between values parts separate entries of the source, which are not always exact repeats. Identical values can stand only once. Among all 5,500 compounds or so, about 2,000 (36%) were called active. About 18% were inconclusive and are not listed. The list shows a part of the results. A number with no mark means an inactive call. No stated cut-off is given here; in the data, active means normalized growth mostly below about 0.91 (no sharp cut-off); inconclusive means no clear call, values can overlap the other calls; inactive means mostly above about 0.92.

Test: chemical genetic growth profiling, strain panel (AID 1159580);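 further: tested at 20 µM; growth read once vehicle control cultures reached saturation at 30 °C; 1 = growth at the plate median or of vehicle wells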
Conditions: growth OD

## COc1ccc2c(c1)c(CC(=O)O)c(C)n2C(=O)c1ccc(Cl)cc1
S. cerevisiae deletion strains, locus YJR075W, strain HOC1, stronger effect = lower value
  normalized growth: 1
S. cerevisiae deletion strains, locus YKL009W, strain mrt4, stronger effect = lower value
  normalized growth: 0.998
S. cerevisiae deletion strains, locus YKL068W, stronger effect = lower value
  normalized growth: 0.959
S. cerevisiae deletion strains, locus YKL085W, strain MDH1 (second series), stronger effect = lower value
  normalized growth: 0.955
S. cerevisiae deletion strains, locus YKL085W, strain MDH1, stronger effect = lower value
  normalized growth: 0.955
S. cerevisiae deletion strains, locus YKL160W, strain elf1, stronger effect = lower value
  normalized growth: 0.98
S. cerevisiae deletion strains, locus YKL190W, strain CNB1, stronger effect = lower value
  normalized growth: 1.01
S. cerevisiae deletion strains, locus YKR001C, strain vps1, stronger effect = lower value
  normalized growth: 0.993
S. cerevisiae deletion strains, locus YKR026C, strain gcn3, stronger effect = lower value
  normalized growth: 0.983
S. cerevisiae deletion strains, locus YKR091W, strain srl3, stronger effect = lower value
  normalized growth: 0.984
S. cerevisiae deletion strains, locus YLL001W, strain dnm1, stronger effect = lower value
  normalized growth: 0.938
S. cerevisiae deletion strains, locus YLL026W, stronger effect = lower value
  normalized growth: 0.988
S. cerevisiae deletion strains, locus YLL041C, strain sdh2, stronger effect = lower value
  normalized growth: 0.986
S. cerevisiae deletion strains, locus YLR027C, strain aat2, stronger effect = lower value
  normalized growth: 0.98
S. cerevisiae deletion strains, locus YLR039C, strain RIC1, stronger effect = lower value
  normalized growth: 1.17
S. cerevisiae deletion strains, locus YLR058C, strain SHM2, stronger effect = lower value
  normalized growth: 1.02
S. cerevisiae deletion strains, locus YLR102C, strain apc9, stronger effect = lower value
  normalized growth: 0.975
S. cerevisiae deletion strains, locus YLR113W, strain HOG1, stronger effect = lower value
  normalized growth: 0.874
S. cerevisiae deletion strains, locus YLR221C, strain rsa3, stronger effect = lower value
  normalized growth: 0.874 (active)
S. cerevisiae deletion strains, locus YLR258W, strain gsy2, stronger effect = lower value
  normalized growth: 0.978
S. cerevisiae deletion strains, locus YLR262C, strain YPT6 (second series), stronger effect = lower value
  normalized growth: 0.912
S. cerevisiae deletion strains, locus YLR262C, strain YPT6, stronger effect = lower value
  normalized growth: 1.03
S. cerevisiae deletion strains, locus YLR268W, strain sec22, stronger effect = lower value
  normalized growth: 0.993
S. cerevisiae deletion strains, locus YLR320W, strain mms22, stronger effect = lower value
  normalized growth: 0.819 (active)
S. cerevisiae deletion strains, locus YLR330W, strain CHS5, stronger effect = lower value
  normalized growth: 0.995
S. cerevisiae deletion strains, locus YLR342W, strain FKS1 (second series), stronger effect = lower value
  normalized growth: 1.01
S. cerevisiae deletion strains, locus YLR342W, strain FKS1, stronger effect = lower value
  normalized growth: 0.971
S. cerevisiae deletion strains, locus YLR357W, strain rsc2, stronger effect = lower value
  normalized growth: 0.973
S. cerevisiae deletion strains, locus YLR370C, strain arc18, stronger effect = lower value
  normalized growth: 0.943
S. cerevisiae deletion strains, locus YLR371W, strain rom2, stronger effect = lower value
  normalized growth: 0.987
S. cerevisiae deletion strains, locus YLR384C, strain iki3, stronger effect = lower value
  normalized growth: 0.986
S. cerevisiae deletion strains, locus YLR418C, strain cdc73, stronger effect = lower value
  normalized growth: 0.966
S. cerevisiae deletion strains, locus YML016C, strain PPZ1, stronger effect = lower value
  normalized growth: 1.01
S. cerevisiae deletion strains, locus YML032C, strain rad52, stronger effect = lower value
  normalized growth: 0.999
S. cerevisiae deletion strains, locus YML120C, strain ndi1, stronger effect = lower value
  normalized growth: 0.874 (active)
S. cerevisiae deletion strains, locus YML124C, strain tub3, stronger effect = lower value
  normalized growth: 0.981
S. cerevisiae deletion strains, locus YMR058W, strain fet3, stronger effect = lower value
  normalized growth: 0.975
S. cerevisiae deletion strains, locus YMR078C, strain ctf18, stronger effect = lower value
  normalized growth: 0.973
S. cerevisiae deletion strains, locus YMR125W, strain sto1, stronger effect = lower value
  normalized growth: 0.975
S. cerevisiae deletion strains, locus YMR129W, stronger effect = lower value
  normalized growth: 0.987
S. cerevisiae deletion strains, locus YMR205C, strain PFK2, stronger effect = lower value
  normalized growth: 0.982
S. cerevisiae deletion strains, locus YMR223W, strain ubp8, stronger effect = lower value
  normalized growth: 0.976
S. cerevisiae deletion strains, locus YMR231W, strain pep5, stronger effect = lower value
  normalized growth: 0.988
S. cerevisiae deletion strains, locus YMR263W, strain SAP30, stronger effect = lower value
  normalized growth: 1 and 1.01
S. cerevisiae deletion strains, locus YMR307W, strain GAS1, stronger effect = lower value
  normalized growth: 1.02 and 1
S. cerevisiae deletion strains, locus YNL067W, strain RPL9B, stronger effect = lower value
  normalized growth: 1
S. cerevisiae deletion strains, locus YNL071W, strain lat1, stronger effect = lower value
  normalized growth: 0.986
S. cerevisiae deletion strains, locus YNL175C, strain NOP13, stronger effect = lower value
  normalized growth: 1
S. cerevisiae deletion strains, locus YNL183C, strain NPR1, stronger effect = lower value
  normalized growth: 0.931
S. cerevisiae deletion strains, locus YNL197C, strain WHI3, stronger effect = lower value
  normalized growth: 1
S. cerevisiae deletion strains, locus YNL209W, strain ssb2, stronger effect = lower value
  normalized growth: 0.953
S. cerevisiae deletion strains, locus YNL224C, strain SQS1, stronger effect = lower value
  normalized growth: 0.994
S. cerevisiae deletion strains, locus YNL233W, strain BNI4, stronger effect = lower value
  normalized growth: 1.01
S. cerevisiae deletion strains, locus YNL248C, strain rpa49, stronger effect = lower value
  normalized growth: 0.958
S. cerevisiae deletion strains, locus YNL250W, strain rad50, stronger effect = lower value
  normalized growth: 0.947
S. cerevisiae deletion strains, locus YNL271C, strain bni1, stronger effect = lower value
  normalized growth: 0.955
S. cerevisiae deletion strains, locus YNL298W, strain CLA4, stronger effect = lower value
  normalized growth: 0.944
S. cerevisiae deletion strains, locus YNL307C, strain MCK1, stronger effect = lower value
  normalized growth: 0.986
S. cerevisiae deletion strains, locus YNL322C, strain KRE1 (second series), stronger effect = lower value
  normalized growth: 0.64 (active)
S. cerevisiae deletion strains, locus YNL322C, strain KRE1, stronger effect = lower value
  normalized growth: 1
S. cerevisiae deletion strains, locus YNR049C, strain mso1, stronger effect = lower value
  normalized growth: 0.984
S. cerevisiae deletion strains, locus YNR052C, strain pop2, stronger effect = lower value
  normalized growth: 0.99
S. cerevisiae deletion strains, locus YOL012C, strain htz1
  normalized growth: 2.03
S. cerevisiae deletion strains, locus YOL147C, strain pex11, stronger effect = lower value
  normalized growth: 0.981
S. cerevisiae deletion strains, locus YOR001W, strain rrp6, stronger effect = lower value
  normalized growth: 0.926
S. cerevisiae deletion strains, locus YOR061W, strain CKA2, stronger effect = lower value
  normalized growth: 1.01
S. cerevisiae deletion strains, locus YOR069W, strain VPS5, stronger effect = lower value
  normalized growth: 0.996
S. cerevisiae deletion strains, locus YOR070C, strain gyp1, stronger effect = lower value
  normalized growth: 0.977
S. cerevisiae deletion strains, locus YOR080W, strain dia2, stronger effect = lower value
  normalized growth: 0.989
S. cerevisiae deletion strains, locus YOR083W, strain WHI5 (second series), stronger effect = lower value
  normalized growth: 1.01
S. cerevisiae deletion strains, locus YOR083W, strain WHI5, stronger effect = lower value
  normalized growth: 0.942
S. cerevisiae deletion strains, locus YOR106W, strain vam3, stronger effect = lower value
  normalized growth: 0.929
S. cerevisiae deletion strains, locus YOR136W, strain idh2, stronger effect = lower value
  normalized growth: 1
S. cerevisiae deletion strains, locus YOR144C, strain elg1, stronger effect = lower value
  normalized growth: 0.992
S. cerevisiae deletion strains, locus YOR184W, strain ser1, stronger effect = lower value
  normalized growth: 0.988
S. cerevisiae deletion strains, locus YOR231W, strain MKK1, stronger effect = lower value
  normalized growth: 0.953
S. cerevisiae deletion strains, locus YOR265W, strain rbl2, stronger effect = lower value
  normalized growth: 0.96
S. cerevisiae deletion strains, locus YOR270C, strain vph1, stronger effect = lower value
  normalized growth: 0.957
S. cerevisiae deletion strains, locus YOR290C, strain snf2, stronger effect = lower value
  normalized growth: 0.895
S. cerevisiae deletion strains, locus YOR316C, strain cot1, stronger effect = lower value
  normalized growth: 0.985
S. cerevisiae deletion strains, locus YPL051W, strain arl3, stronger effect = lower value
  normalized growth: 0.969
S. cerevisiae deletion strains, locus YPL078C, strain atp4, stronger effect = lower value
  normalized growth: 0.975
S. cerevisiae deletion strains, locus YPL106C, strain sse1, stronger effect = lower value
  normalized growth: 1.02
S. cerevisiae deletion strains, locus YPL240C, strain hsp82, stronger effect = lower value
  normalized growth: 0.978
S. cerevisiae deletion strains, locus YPL241C, strain CIN2, stronger effect = lower value
  normalized growth: 0.996
S. cerevisiae deletion strains, locus YPL256C, strain CLN2, stronger effect = lower value
  normalized growth: 0.871
S. cerevisiae deletion strains, locus YPR119W, strain clb2, stronger effect = lower value
  normalized growth: 0.98
S. cerevisiae deletion strains, locus YPR141C, strain kar3, stronger effect = lower value
  normalized growth: 0.96
S. cerevisiae deletion strains, locus YPR163C, strain tif3, stronger effect = lower value
  normalized growth: 0.981
S. cerevisiae deletion strains, locus YPR167C, strain met16, stronger effect = lower value
  normalized growth: 0.977
S. cerevisiae deletion strains, strain wtn01, stronger effect = lower value
  normalized growth: 0.985
S. cerevisiae strains, strain wild type, stronger effect = lower value
  normalized growth: 1
